The values below come from PubChem BioAssay (Tox21).

The structures appear in SMILES notation. Results filed as inconclusive are left out. Entries that show only a call come without a potency. Unmarked numbers belong to inactive results. Activity calls are given as the source filed them. Unless noted, calls follow the shape of the dose curve; as a rule, active = well fitted cell-killing curve with a large enough effect in the repeat runs; inconclusive = weak or mixed curves, or effect the other way; inactive = no such curve, though single readings can be large or run the other way.

The first assay can be described thus: qHTS assay to identify small molecule antagonists of the peroxisome proliferator-activated receptor gamma (PPARg) signaling pathway - cell viability counter screen (AID 743194). Also: nearly all actives have a fitted effect of over 55% in size. Particulars: PPARg-bla HEK293H viability, CellTiter-Glo luminescence, 17 h, co-treated with 50 nM rosiglitazone; series mostly up to 62.6 µM. A digest of the protocol:
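Cytotoxicity counter screen in PPARg-bla HEK293H cells, same wells as reporter assay. Compounds plus 50 nM rosiglitazone (final) for 17 h at 37 C, then viability read by CellTiter-Glo luminescence.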
Regarding `CCOC(=O)C1=NOC(c2ccccc2)(c2ccccc2)C1`, the outcome was inactive.
The same measure, in the same setting: the same measure for `CC/C=C\CCOC(C)OCC` (stereo not drawn): “inactive”.
On the same count and under the same terms, for `CC(=O)C1CCCCC1=O` (stereo not drawn) the value was “inactive”; for `CCC1C(=O)OCC1Cc1cncn1C` (stereo not drawn), “inactive”.
Turning to `O=S(=O)(O)c1cc(O)c(O)c(S(=O)(=O)O)c1`, the result was inactive.
Regarding `CCOc1ccccc1OCC`, the outcome was inactive.
Same read-out and setting: for `CCCCCC(=O)OCCc1ccccc1` the value was “inactive”; for `CN(C)CCCN(C)CCCN(C)C`, “inactive”; for `CCCCCC(C)N` (stereo not drawn), “inactive”.
As for `CCN[C@@H]1C[C@H](N)[C@@H](OC2OC(CN)=CCC2N)[C@H](O)[C@H]1O[C@H]1OC[C@](C)(O)[C@H](NC)[C@H]1O` (stereo partly drawn), the activity change, negative = cytotoxicity was -4.19% [at 0.55 µM].
As for `O=[N+]([O-])c1ccc(/C=N\O)o1`, the outcome was inactive.
Regarding `CCN(Cc1ccccc1)c1ccccc1`, the outcome was inactive.
Same read-out and setting: for `CN(C)CCN(C)CCN(C)C` the value was “inactive”; for `CCN[C@H]1C[C@H](C)S(=O)(=O)c2sc(S(N)(=O)=O)cc21`, “inactive”.

Another assay is described as follows: qHTS assay for small molecule agonists of the antioxidant response element (ARE) signaling pathway (AID 743202; active = well fitted activation curve with a large enough effect in the signal ratio in the repeat runs, not every such curve was filed as active; the % refers to the signal ratio). Particulars: HepG2 ARE-bla reporter, beta-lactamase FRET, 16 h; series mostly up to 73.3 µM. A digest of the protocol: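 Agonist mode reporter screen: HepG2 cells with ARE-controlled beta-lactamase are incubated with test compounds for 16 h at 37 C, and beta-lactamase activity is measured as fluorescence of cleaved B/G FRET substrate.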
(In qHTS, concentration-response curves come from the screen itself.)
As for `CN1[C@@H]2CC[C@H]1CC(OC(=O)C(O)c1ccccc1)C2` (stereo partly drawn), the Potency result is “inactive”.
The same measure, in the same setting: the same measure for `CC[N+](C)(CC)CCOC(=O)C1c2ccccc2Oc2ccccc21`: “inactive”.
Consider `CCOC(=O)OC(C)OC1=C(C(=O)Nc2ccccn2)N(C)S(=O)(=O)c2ccccc21` (stereo not drawn), for which the Potency entry is “inactive”.
Same read-out and setting: the same measure for `CC(=O)NC(=O)c1ccccc1O`: “inactive”.
As for `CCCCCCCC1CCCC1=O` (stereo not drawn), the Potency result was “inactive”.
For `CC(CO)(CO)[N+](=O)[O-]`, the Potency result is “inactive”.
`CCCc1ncc(C[n+]2ccccc2C)c(N)n1`: the Potency result was “inactive”.
`CN1CC(=O)N/C1=N/C(=O)Nc1cccc(Cl)c1`: the Potency entry was “inactive”.
Same read-out and setting: the same measure for `CC(C)(C)C(=O)Oc1ccc(S(=O)(=O)Nc2ccccc2C(=O)NCC(=O)O)cc1`: “inactive”; for `Cc1ccc(-c2ncc(Cl)cc2-c2ccc(S(C)(=O)=O)cc2)cn1`: “inactive”; for `CCCCN1C=CN(C)C1`: “inactive”.
In the case of `NC(CCC(=O)O)C(=O)O` (stereo not drawn), the Potency result is “inactive”.
Consider `C[N+]1(C)[C@@H]2CC(OC(=O)[C@H](CO)c3ccccc3)C[C@H]1[C@@H]1O[C@@H]12` (stereo partly drawn), for which the Potency result is “inactive”.
Turning to `CCCCc1ccc2c(n1)[C@@H](c1ccc(OC)cc1C[C@H](C)C(=O)O)[C@H](C(=O)O)[C@H]2c1ccc2c(c1)OCO2`, the Potency result is “inactive”.
On the same count and under the same terms, the same measure for `CN(C)[C@@H]1C(=O)C(C(=O)NCN2CCCC2)=C(O)[C@@]2(O)C(=O)C3=C(O)c4c(O)cccc4[C@@](C)(O)C3C[C@@H]12` (stereo partly drawn): “inactive”; for `NS(=O)(=O)Cc1noc2ccccc12`: “inactive”.
Regarding `CN(C)C(=O)Oc1ccc[n+](C)c1`, the Potency result was “inactive”.
For `CCOC(=O)C1=NOC(c2ccccc2)(c2ccccc2)C1`, the Potency result is “inactive”.
For the compound `CC(=O)C1CCCCC1=O` (stereo not drawn), the Potency result was “inactive”.
Same read-out and setting: the same measure for `CCC1C(=O)OCC1Cc1cncn1C` (stereo not drawn): “inactive”.
Regarding `CCOc1ccccc1OCC`, the Potency result was “inactive”.
Take `CN(C)CCCN(C)CCCN(C)C`: the Potency result is “inactive”.
Take `COc1ccc2cc1Oc1cc3c(cc1OC)CC[N+](C)(C)[C@H]3Cc1ccc(cc1)Oc1c(OC)c(OC)cc3c1[C@@H](C2)[N+](C)(C)CC3`: the Potency entry is “inactive”.
As to `CCCCCC(C)N` (stereo not drawn), the Potency entry was “inactive”.
`CCN[C@@H]1C[C@H](N)[C@@H](OC2OC(CN)=CCC2N)[C@H](O)[C@H]1O[C@H]1OC[C@](C)(O)[C@H](NC)[C@H]1O` (stereo partly drawn): the activation was -10.7% [at 0.756 µM].
Regarding `CCN(Cc1ccccc1)c1ccccc1`, the Potency entry is “inactive”.
As to `CN(C)CCN(C)CCN(C)C`, the Potency entry is “inactive”.
`CCN[C@H]1C[C@H](C)S(=O)(=O)c2sc(S(N)(=O)=O)cc21`: the Potency result is “inactive”.
As to `O=C(CO)[C@@H](O)[C@H](O)[C@@H](O)CO`, the Potency entry was “inactive”.
